In the supplement of paper PMC6555819:

How the values were obtained:
Experiment in all cases: PBM binding z-score (relative to random genomic background probes); higher = stronger binding; sequences stand for … in GC…GCGATTGACAGCGTAGAATGAAGG
[1] = system: FXR:RXRa (NR concentration 270 nM, RXRa partner concentration 90 nM)
Outline: (§1)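 Ligand-free nuclear receptor dimers were applied to custom Agilent 4×180K protein-binding microarrays whose double-stranded probes carried direct-repeat seeds, single-nucleotide variants, half-site ablations and random human genomic background sequences in 34-nt variable regions. Incubation lasted 1 h. Binding z-scores were computed against the random background probes from regression-normalized fluorescence.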

[2] = system: LXRa:RXRa (NR concentration 270 nM, RXRa partner concentration 90 nM)
Outline: as §1

[3] = system: LXRa homodimer (NR concentration 270 nM)
Outline: as §1

[4] = system: LXRb:RXRa (NR concentration 270 nM, RXRa partner concentration 90 nM)
Outline: as §1

[5] = system: LXRb homodimer (NR concentration 270 nM)
Outline: as §1

[6] = system: PPARa:RXRa (NR concentration 270 nM, RXRa partner concentration 90 nM)
Outline: as §1

[7] = system: PPARg:RXRa (NR concentration 180 nM, RXRa partner concentration 90 nM)
Outline: as §1

[8] = system: PPARg:RXRa 270nM:90nM, anti-RXR (NR concentration 270 nM, RXRa partner concentration 90 nM)
Outline: as §1

[9] = system: PPARg:RXRa 30nM:10nM, anti-RXR (NR concentration 30 nM, RXRa partner concentration 10 nM)
Outline: as §1

[10] = system: PPARg:RXRa 90nM:30nM, anti-RXR (NR concentration 90 nM, RXRa partner concentration 30 nM)
Outline: as §1

[11] = system: PPARg:RXRa DBDmut IVT, anti-RXR (DBD mutation: RXRa K156A/R161A, NR concentration 270 nM, RXRa partner concentration 90 nM)
Outline: as §1

[12] = system: PPARg:RXRa IVT, anti-PPARg (NR concentration 270 nM, RXRa partner concentration 90 nM)
Outline: as §1

[13] = system: PPARg DBDmut:RXRa IVT, anti-PPARg (DBD mutation: PPARg1 K132A/R137A, NR concentration 270 nM, RXRa partner concentration 90 nM)
Outline: as §1

[14] = system: PPARg DBDmut IVT, anti-PPARg (DBD mutation: PPARg1 K132A/R137A, NR concentration 270 nM)
Outline: as §1

[15] = system: PPARg homodimer (NR concentration 180 nM)
Outline: as §1

[16] = system: PXR:RXRa (NR concentration 270 nM, RXRa partner concentration 90 nM)
Outline: as §1

[17] = system: PXR homodimer (NR concentration 270 nM)
Outline: as §1

[18] = system: RARa:RXR (NR concentration 270 nM, RXRa partner concentration 90 nM)
Outline: as §1

[19] = system: RARa homodimer (NR concentration 270 nM)
Outline: as §1

[20] = system: RARb:RXRa (NR concentration 270 nM, RXRa partner concentration 90 nM)
Outline: as §1

| Sequence | PBM binding z-score [1] | PBM binding z-score [2] | PBM binding z-score [3] | PBM binding z-score [4] | PBM binding z-score [5] | PBM binding z-score [6] | PBM binding z-score [7] | PBM binding z-score [8] | PBM binding z-score [9] | PBM binding z-score [10] | PBM binding z-score [11] | PBM binding z-score [12] | PBM binding z-score [13] | PBM binding z-score [14] | PBM binding z-score [15] | PBM binding z-score [16] | PBM binding z-score [17] | PBM binding z-score [18] | PBM binding z-score [19] | PBM binding z-score [20] |
| --- | --- | --- | --- | --- | --- | --- | --- | --- | --- | --- | --- | --- | --- | --- | --- | --- | --- | --- | --- | --- |
| ATATGTTGGTTACATCCGGGTCATTCAGGCTATG | 1.39 | 1.84 | 0.976 | 2.03 | 1.13 | 2.43 | 1.07 | 1.17 | 0.492 | 0.873 | 1.41 | 2.24 | 1.25 | 1.54 | 1.46 | 2.51 | 1.42 | 2.55 | 1.23 | 1.62 |
| ATATGTAGGTTACATCCGGGTCATGCAGGCTATG | 2.18 | 3.82 | 0.802 | 2.38 | 0.427 | 4.45 | 6.06 | 5.18 | 2.64 | 4.3 | 7.41 | 7.25 | 2.04 | 1.91 | 1.38 | 3.26 | 0.751 | 3.55 | 0.629 | 2.36 |
| GCTAGCAGGCCATTTGTGTCACTCAATGACGGGC | -0.539 | -0.568 | -1.12 | -1.03 | -0.864 | -0.398 | 0.274 | -0.38 | -0.669 | -0.744 | 1.46 | 0.556 | -0.775 | -0.917 | -0.822 | -0.691 | -0.552 | -0.532 | -0.827 | 0.161 |
| TCGAGTAGGTTAGTCGGGGCATGCAGCCAACATA | -0.0547 | 0.104 | -0.427 | 0.0747 | -0.894 | 0.523 | 0.2 | 0.809 | 0.702 | 0.884 | 2.41 | 2.26 | 0.028 | -1.65 | -0.293 | -0.00662 | -0.418 | 0.207 | -0.677 | 0.512 |
| AATACAGGGTCATCGTAGGCCAGACTACGCACAG | 7.17 | 6.52 | 2.16 | 5.02 | 1.46 | 6.05 | 6.77 | 6.04 | 2.96 | 4.83 | 2.63 | 4.16 | 1.31 | 1.03 | 2.16 | 4.73 | 0.736 | 4.7 | 0.914 | 4.5 |
| ATATGTAGGTTACATCCGTGTCATTCAGGCTATG | 0.799 | 4.06 | 0.794 | 1.81 | 0.59 | 3.6 | 5.07 | 4.33 | 1.88 | 3.27 | 7.68 | 7.5 | 2.03 | 4.51 | 1.36 | 0.878 | 0.202 | 0.935 | 0.528 | 1.28 |
| CCGAGTAGGTTAAGGGGCATTCAGGCAACGGTGA | 0.765 | 0.894 | -0.155 | 1.02 | -0.297 | 3.51 | 6.06 | 6.42 | 4.16 | 6.65 | 3.63 | 4.08 | -0.405 | -0.995 | 0.976 | 0.49 | 0.0402 | 1.39 | 0.293 | 1.51 |
| TCTTGTAGATCAACAGGAGCTTAAGAAAGATCGA | -0.438 | -0.744 | -1.18 | -0.366 | -0.825 | 0.0739 | -0.318 | 0.847 | 2.14 | 1.43 | 1.16 | 0.103 | 0.548 | -0.235 | -1.17 | -0.361 | -0.82 | -0.535 | -0.604 | -0.522 |
| CGTCCAAGGTCCAGGTCAGTGAAAGAGACTCGAA | 0.579 | 0.595 | 0.0341 | 0.462 | -0.914 | 1.17 | 0.0886 | 0.162 | -0.651 | -0.258 | 0.342 | 0.512 | -0.921 | -0.937 | 0.811 | 0.618 | -0.111 | 0.904 | 0.0146 | 2.52 |
| TGTCAAAGATCAAAGGTAACGTAAGTATCCACAC | 1.19 | 1.08 | -0.325 | 1.32 | -0.103 | 2.73 | 4.17 | 4.22 | 2.19 | 3.68 | -0.516 | 2.24 | 1.24 | 1.01 | 0.484 | 1.26 | -0.19 | 2.22 | 0.426 | 1.02 |
| ATATGTAGGTTACATCCGGGTCATTTAGGCTATG | 2 | 4.62 | 1.8 | 3.3 | 0.865 | 4.68 | 6.01 | 5.23 | 2.64 | 4.38 | 7.42 | 7.5 | 4.18 | 3.77 | 3.45 | 3.45 | 1.06 | 3.55 | 0.824 | 2.16 |
| TACCCTAGGTCATGCGGGCCAGTATAGTGTCGGC | 4.4 | 6.5 | 8.1 | 3.42 | 2.52 | 3.62 | 3.01 | 2.92 | 0.448 | 1.71 | 1.96 | 3.63 | 0.136 | -0.0789 | 0.581 | 1.72 | 0.593 | 2.37 | 0.299 | 3.93 |
| CGTCCAGGGTCAATGCTAGGTCAGTGAAAGCATT | 6.33 | 5.16 | 0.988 | 4.06 | -0.00452 | 5.61 | 4.11 | 4.59 | 1.57 | 3.18 | 1.7 | 3.15 | -0.224 | 0.0209 | 3.59 | 4.54 | -0.194 | 6.03 | 0.75 | 4.82 |
